Here are results for 19 compounds from PubChem BioAssay (NCATS).

Assay [1] is described as follows: P-glycoprotein substrates identified in KB-8-5-11 adenocarcinoma cell line, qHTS therapeutic library screen (AID 1346987). Also: nearly all actives have a fitted effect of over 65% in size. As to activity change, negative = cytotoxicity: series mostly up to about 44 µM. In a few lines: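 KB-8-5-11: colchicine-selected sub-line of KB-3-1 over-expressing P-gp; assay medium lacked colchicine. 72 h drug exposure at 37 degree C, CellTiter-Glo.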
(Quantitative high-throughput screening tests each substance at several concentrations.)

Assay [2] has as its system Zika virus NS2B-NS3 protease (unlinked complex). In words: Primary screen GU Rhodamine qHTS for Zika virus inhibitors: Unlinked NS2B-NS3 protease assay (AID 1347159). Also: nearly all actives have a fitted effect of over 60% in size. Also: potency is read from the fitted curve at half-maximal effect. In a few lines: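 Percent inhibition derives from the 15-min fluorescence change (ex 480, em 540 nm), normalized to no-enzyme and no-inhibitor wells. Reactions contained 25 nM NS2B-NS3 complex and 1.5 microM substrate in 10 mM Tris-HCl pH 8.0.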

Assay [3] deals with Zika virus NS2B-NS3 protease (linked construct). The assay can be described thus: Primary screen NINDS Rhodamine qHTS for Zika virus inhibitors (AID 1347160). Also: nearly all actives have a fitted effect of over 55% in size. In a few lines:
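In 10 mM Tris-HCl pH 8.0 containing 0.01% Tween 20, linked NS2B-NS3 protease (25 nM final) is exposed to test compounds for 15 min. Cleavage of 1.5 microM Rhodamine110 substrate is tracked by fluorescence over 15 min.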

Results filed as inconclusive are left out. Calls of active or inactive are those of the source. Calls follow the shape of the dose curve; as a rule, active = well fitted curve in the direction sought with a large enough effect; inconclusive = small, poorly fitted or top-dose-only effect, or another doubt; inactive = no such curve, though single readings can be large; an effect the other way counts as inactive or inconclusive. *1 amine or outer side, *2 acyl side, *3 side chain or, on linkers, in order; H or OH if unused. Where a SMILES comes first, the peptide text is derived from it. [ ]: non-standard residue; d: D form. X13 = O=C(C(CC(O)CO)O[*:1])[*:2]; NMeV = CN[CH](C(=O)O)C(C)C; NMeA = CN[CH](C)C(=O)O; βAla = NCCC(=O)O
% is scaled to controls: 0 for no effect and ±100 for the full control effect.

Consider `Cc1nnc(-c2sc(NC(=O)[C@H](C(C)C)n3c(=O)[nH]c4ccccc4c3=O)nc2C)o1`, for which the Potency entry in assay [1], in assay [2] and in assay [3] was “inactive” each time.
Take `C[C@@H]1O[C@@H](OC2C(CO)OC(OCC3OC(OC(=O)[C@]45CCC(C)(C)CC4C4=CCC6[C@@]7(C)CC[C@@H](O)[C@](C)(C(=O)O)C7CC[C@@]6(C)[C@]4(C)CC5)C(O)C(O)C3O)C(O)C2O)[C@H](O)[C@H](O)[C@H]1O` (some centres not stated): in assay [1], the activity change, negative = cytotoxicity was 5.62% [at 9.29 µM] (inactive). The Potency entry in assay [2] and in assay [3] was “inactive” throughout.
`CCOC(=O)C(CCc1ccccc1)NC1CCCN2CCCC(C(=O)O)N2C1=O` (configuration not stated): the Potency entry in assay [1], in assay [2] and in assay [3] was “inactive” throughout.
For the compound `COc1ccc(C(=O)NCc2cc(C(C)C)no2)cc1OC1CCN(C)CC1`, the Potency result in assay [1], in assay [2] and in assay [3] was “inactive” each time.
Consider `COc1cc(O)cc(C)c1C(=O)OC1C(CO)OC(n2ccc(=O)[nH]c2=O)C1OC(C)=O` (configuration not stated), for which the Potency entry in assay [1], in assay [2] and in assay [3] was “inactive” each time.
Consider `Cc1ccccc1-c1cc(N2CCN(C)CC2)ncc1N(C)C(=O)C(C)(C)c1cc(C(F)(F)F)cc(C(F)(F)F)c1`, for which the Potency result in assay [1], in assay [2] and in assay [3] was “inactive” in each case.
`C[C@@H]1O[C@@H](O[C@H]2[C@H](OC(=O)[C@]34CCC(C)(C)C[C@H]3C3=CCC5[C@@]6(C)CC[C@H](O[C@@H]7O[C@H](CO[C@@H]8OC[C@H](O)[C@H](O)[C@H]8O)[C@@H](O)[C@H](O)[C@H]7O)C(C)(C)C6CC[C@@]5(C)[C@]3(C)C[C@H]4O)OC[C@@H](O)[C@@H]2O)[C@H](O)[C@H](O[C@@H]2OC[C@](O)(CO)[C@H]2O)[C@H]1O[C@@H]1OC[C@H](O)[C@H](O[C@@H]2OC[C@@H](O)[C@H](O)[C@H]2O)[C@H]1O` (some centres not stated): the activity change, negative = cytotoxicity in assay [1] is 5.27% [at 9.29 µM] (inactive). Besides, the activity change, negative = inhibition in assay [2] was -5.76% [at 19.1 µM] (inactive). Besides, the outcome in assay [3] was “inactive [at 10.7 µM]”.
For `OC[C@@]1(O)CO[C@H](OC[C@H]2O[C@@H](OCCc3ccccc3)[C@H](O)[C@@H](O)[C@@H]2O)[C@@H]1O`, the Potency entry in assay [1], in assay [2] and in assay [3] was “inactive” throughout.
For `CCC(C)C1NC(=O)C2CCCN2C(=O)C(CC(O)CO)OC(=O)CCNC(=O)C(C)N(C)C(=O)C(C(C)C)N(C)C1=O` (configuration not stated) (cyclo([X13]PI[NMeV][NMeA][βAla]); configuration not given here), the Potency entry in assay [1], in assay [2] and in assay [3] was “inactive” throughout.
Regarding `C=C1CCC2[C@](C)(CO)CCC[C@@]2(C)[C@@H]1CCC1=CCOC1=O` (some centres not stated), the Potency entry in assay [1], in assay [2] and in assay [3] was “inactive” each time.
In the case of `C[C@H]1[C@H](C)CC[C@]2(C(=O)O)CC[C@]3(C(=O)O)C(=CCC4[C@@]5(C)CC[C@H](O[C@@H]6O[C@@H](C)[C@H](O)[C@@H](O)[C@H]6O)C(C)(C)C5CC[C@]43C)[C@H]12` (some centres not stated), the Potency entry in assay [1], in assay [2] and in assay [3] was “inactive” throughout.
For `O=C(NC1Cc2ccccc2N(C[C@@H](O)CO)C1=O)c1cc2cc(Cl)sc2[nH]1` (some centres not stated), the Potency result in assay [1], in assay [2] and in assay [3] was “inactive” each time.
Consider `C/C=C1/[C@H](O[C@@H]2O[C@H](CO)[C@@H](O)[C@H](O)[C@H]2O)OC=C(C(=O)OC)[C@H]1CC(=O)OCCc1ccc(O)c(O)c1`, for which the Potency entry in assay [1], in assay [2] and in assay [3] was “inactive” in each case.
As for `COc1cccc(C(=O)NCCNc2nc3cc(C)cc(C)c3cc2C#N)c1`, the Potency entry in assay [1], in assay [2] and in assay [3] was “inactive” throughout.
For the compound `CC(=O)O[C@@]1(C)[C@@H]2CC(=C(C)C)C(=O)C[C@@]2(C)CC[C@H]1OC(=O)C1(C)OC1C` (some centres not stated), the Potency entry in assay [1], in assay [2] and in assay [3] was “inactive” in each case.
For the compound `COC1CC(O[C@H]2CC[C@@]3(C)C(=CC[C@]4(O)C3[C@H](O)[C@@H](O)[C@]3(C)[C@@H]([C@H](C)O)CC[C@@]34O)C2)OC(C)C1OC1CC(OC)C(OC2CC(OC)C(OC3OC(C)C(OC4OC(CO)C(O)C(O)C4O)C(OC)C3O)C(C)O2)C(C)O1` (some centres not stated), the activity change, negative = cytotoxicity in assay [1] was 0.732% [at 9.29 µM] (inactive). Further, the Potency result in assay [2] and in assay [3] was “inactive” in each case.
For `CC(C)=CCc1c(O)cc2oc3cc(C)cc(O)c3c2c1C`, the Potency result in assay [1] and in assay [3] was “inactive” throughout. In addition, the Potency in assay [2] is 20 µM (active).
Turning to `C[C@@H]1O[C@@H](O[C@H]2[C@H](OC(=O)[C@]34CCC(C)(C)C[C@H]3C3=CCC5[C@@]6(C)C[C@@H](O)[C@@H](O)[C@@](C)(CO)C6[C@H](O)C[C@@]5(C)[C@]3(C)CC4)OC[C@H](O)[C@@H]2O)[C@H](O)[C@H](O)[C@H]1O[C@@H]1OC[C@@H](O)[C@H](O[C@H]2O[C@H](C)[C@@H](O)[C@H](O)[C@@H]2O)[C@H]1O` (some centres not stated), the activity change, negative = cytotoxicity in assay [1] is 2.85% [at 9.29 µM] (inactive). In addition, the Potency result in assay [2] and in assay [3] was “inactive” each time.
For `COC(=O)Cn1nc(-c2cccc(OC)c2)c2ccccc21`, the Potency result in assay [1], in assay [2] and in assay [3] was “inactive” throughout.
